MCF10A rereplic: A quantitative high throughput screen for small molecules that induce DNA re-replication in MCF 10a normal breast cells; MCF 10A DNA re-replication, Hoechst nuclear intensity, 48 h; Potency, µM (highest dose often 46.1 µM), without a hit: top-dose activity, positive = re-replication, most hits filed as activators; actives 2.9% (n = 350,000); AID 624296, 2012; note: potency is the fitted concentration of half-maximal effect; % of control where 0% means no effect; nearly all actives have a fitted effect of over 50% in size
PINK1 expr mod: A Quantitative High throughput Screen to Identify Chemical Modulators of PINK1 Expression; PINK1 immunofluorescence, high-content cytometry, 24 h; Potency, µM (doses to about 76.6 µM), inactives show at the highest dose activation (PINK1 increase), hits mostly activators; actives 0.2% (n = 410,000); AID 624263, 2012; active = well fitted activation curve with a large enough effect; inconclusive = small, poorly fitted or top-dose-only effect; cell line not stated here; note: potency is the fitted concentration of half-maximal effect; % of control where 0% means no effect; nearly all actives have a fitted effect of over 65% in size
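A stable cell line was treated with compounds at 5 concentrations for 24 hours, with CCCP as control. PINK1 levels and mitochondrial localization were measured by immunofluorescence with mitochondrial, cell and nuclear markers after fixation, read by laser-scanning cytometry.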
IL-1B inflam inh: qHTS for Inhibitors of Inflammasome Signaling: IL-1-beta AlphaLISA Primary Screen; THP-1 LPS/ATP IL-1B secretion, AlphaLISA, 16 h; stronger effect = lower value; actives 4.7% (n = 360,000); activity change, % at 57.5 µM; in the data active = activity change below about -50%; inconclusive = mostly about -30% to -49%; note: % is set by controls: 0 for no effect and ±100 for the full control effect
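Secreted IL-1B measured by AlphaLISA bead assay after 16 h compound exposure of THP-1 cells; compounds (final up to 57.5 uM) added 1 h before LPS (250 ng/mL) and ATP (1.25 mM) stimulation; lower signal means less secretion.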
ATXN2 expr inh: Primary qHTS for Inhibitors of ATXN expression; HEK-293 ATXN2-luciferase reporter, luminescence, 24 h; Potency, µM (titrated, usually from 57 µM), for inactives: at the top dose activity change, negative = inhibition, actives largely listed as inhibitors; actives 0.72% (n = 360,000); AID 1745845, 2022; note: potency is the fitted concentration of half-maximal effect; % is set by controls: 0 for no effect and ±100 for the full control effect; nearly all actives have a fitted effect of over 55% in size
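ATXN2-luciferase reporter cells (luciferase flanked by upstream and downstream ATXN2 gene portions) were treated 24 h at 37 °C with compounds at up to 57 uM. SteadyGlo luminescence gave expression; GF-AFC fluorescence gave viability.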
SW480 rereplic: A quantitative high throughput screen for small molecules that induce DNA re-replication in SW480 colon adenocarcinoma cells. SW480 DNA re-replication, Hoechst DNA content imaging, 48 h. actives 1.8% (n = 340,000). Potency, µM (top dose mostly 46.1 µM), inactives show at the highest dose re-replication activation, most hits filed as activators; note: potency is the fitted concentration of half-maximal effect; % of control where 0% means no effect; nearly all actives have a fitted effect of over 55% in size
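SW480 cells exposed to compounds for 48 hr at 37 C, 5% CO2, then Hoechst-stained 40 min. Nuclear DNA content imaged by fluorescence scanning (405 nm excitation, 500-530 nm emission); re-replication scored as increased high-intensity nuclei.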
ATXN viability: Viability Counterscreen for Primary qHTS for Inhibitors of ATXN expression; S2 cells (HEK-293 line with an ATXN2-luciferase reporter) viability, CellTiter-Fluor protease fluorescence, 24 h; Potency, µM (highest dose often 56.7 µM), hits mostly cytotoxic; actives 0.49% (n = 400,000); AID 651635, 2014; note: potency is the fitted concentration of half-maximal effect; nearly all actives have a fitted effect of over 40% in size
* hit, by the source's call; [ ] = dose if it differs, or a comment. Rows were chosen to be rich in hits. Some 7.1% of all compounds tested hit in one or more screens of this group. Unless noted, calls come from the whole dose curve; as a rule, active = well fitted curve in the direction sought with a large enough effect; inconclusive = small, poorly fitted or top-dose-only effect, or another doubt; inactive = no such curve, though single readings can be large; an effect the other way counts as inactive or inconclusive.

For COC(=O)c1cc(C)[nH]c2c(C)cc3nc4ccccc4c3c12 the results were MCF10A rereplic 21µM*, PINK1 expr mod -2%, IL-1B inflam inh -98*, ATXN2 expr inh -12%, SW480 rereplic inconclusive and ATXN viability inactive.
`CC1CCN(C(=O)CCC(=O)Nc2nnc(C(F)(F)F)s2)CC1` gave MCF10A rereplic -1%, PINK1 expr mod 5%, IL-1B inflam inh 33 and SW480 rereplic -1%.
`O=C(N/N=C/c1ccccc1)c1n[nH]c2c1CCCC2` gave MCF10A rereplic inconclusive, PINK1 expr mod 2%, IL-1B inflam inh inconclusive, ATXN2 expr inh inconclusive, SW480 rereplic inconclusive and ATXN viability inactive.
Cn1c(-c2ccc3c(c2)OCO3)cnc1NCc1ccccc1 was read as MCF10A rereplic 26µM*, PINK1 expr mod 58%[38.3 µM], IL-1B inflam inh -10, ATXN2 expr inh 9%, SW480 rereplic inconclusive and ATXN viability inactive.
`COc1ccc(OC)c(CCNC(=O)c2nn(C)c3c2CSc2ccccc2-3)c1` gave PINK1 expr mod 0%.
Screening O=C1C=C(c2ccc3[nH]ccc3c2)C[C@@H](c2ccc(Cl)cc2)C1 returned MCF10A rereplic 10µM*, PINK1 expr mod inconclusive, IL-1B inflam inh 0, ATXN2 expr inh 0%, SW480 rereplic 23% and ATXN viability inconclusive.
For Cc1ccccc1OCCCCCNCCO the results were MCF10A rereplic 25%, PINK1 expr mod -1%[38.3 µM], IL-1B inflam inh 1, ATXN2 expr inh -5%, SW480 rereplic -8% and ATXN viability inactive.
CCOC(=O)/C(=N/Nc1ccccc1)c1csc(Nc2ccccc2)n1 was read as MCF10A rereplic inconclusive, PINK1 expr mod 11µM*, IL-1B inflam inh -1, ATXN2 expr inh -3%, SW480 rereplic inconclusive and ATXN viability inconclusive.
For COc1cc2c(c(OC)c1OC)-c1c(cc3c(c1OC)OCO3)C[C@@H](C)[C@](C)(O)C2 the results were ATXN viability inactive.
C#CCOCCOCCOCCNc1nc(N2CCN(C(=O)CCCCCCCCCCNC(=O)[C@H](CCCCN)n3cc(CCO)nn3)CC2)nc(N2CCN(C(=O)CCCCCCCCCCNC(=O)[C@H](CCCN=C(N)N)n3cc(C[C@@H](C)CC)nn3)CC2)n1 was read as MCF10A rereplic 25%, PINK1 expr mod -1%, IL-1B inflam inh -98*, ATXN2 expr inh 20µM*, SW480 rereplic -7% and ATXN viability 18µM*.
O=C(c1cc2c(ccc3ccccc32)oc1=O)N1CCCC1 was read as MCF10A rereplic 0%, PINK1 expr mod 2%, IL-1B inflam inh -52*, ATXN2 expr inh -5%, SW480 rereplic -1% and ATXN viability inactive.
For COc1ccc(C2=CC(=O)CC(c3ccc(OC)cc3)C2)cc1 (centres undefined) the results were MCF10A rereplic 9%, PINK1 expr mod 0%, IL-1B inflam inh -24, ATXN2 expr inh 47%, SW480 rereplic inconclusive and ATXN viability inactive.
Screening Cc1ccc2occ(CC(=O)Nc3ccc(Cl)c(C(F)(F)F)c3)c2c1 returned PINK1 expr mod inconclusive, ATXN2 expr inh 25µM* and ATXN viability inconclusive.
Cc1cn([C@@H]2O[C@H](CO)[C@@H](O)[C@H]2F)c(=O)[nH]c1=O was read as ATXN2 expr inh 8% and ATXN viability inactive.
N#Cc1c(C(F)(F)F)cc(-c2ccccc2)nc1SCC(=O)Nc1sc2c(c1C#N)CCC2 was read as MCF10A rereplic 1%, PINK1 expr mod 13µM*, IL-1B inflam inh 35, ATXN2 expr inh -19%, SW480 rereplic -4% and ATXN viability inactive.
`COc1ccc(NC(=O)Cn2ncc(Cl)c(Cl)c2=O)cc1S(=O)(=O)N1CCOCC1` gave MCF10A rereplic 4.1µM*, PINK1 expr mod -2%, IL-1B inflam inh -54*, ATXN2 expr inh inconclusive, SW480 rereplic 4.6µM* and ATXN viability inconclusive.
For O=C1C=C(Nc2ccc(F)cc2)c2ccccc2C1=O the results were MCF10A rereplic inconclusive, PINK1 expr mod 0%, IL-1B inflam inh 0, ATXN2 expr inh inconclusive, SW480 rereplic 9.2µM* and ATXN viability inactive.
Screening CCn1c(=O)c2cc(C(=O)NCCC(C)C)sc2c2ccccc21 returned MCF10A rereplic 11%, PINK1 expr mod 11%, IL-1B inflam inh inconclusive, ATXN2 expr inh -18%, SW480 rereplic 29% and ATXN viability inactive.
Screening Cc1ccc(S(=O)(=O)/N=C(/Sc2ccccc2C(=O)O)c2ccccc2)cc1 returned MCF10A rereplic 5%, PINK1 expr mod 3%, IL-1B inflam inh 25, ATXN2 expr inh 5%, SW480 rereplic 3% and ATXN viability inactive.
Screening Cc1nc(N)nc(N)c1CCCc1ccc(Cl)c(Cl)c1 returned MCF10A rereplic 3%, PINK1 expr mod -2%, IL-1B inflam inh -104*, ATXN2 expr inh inconclusive, SW480 rereplic -135% and ATXN viability inconclusive.
For O=C(O)c1cc(N/N=C/c2ccc(-c3ccccc3)cc2)ccc1Cl the results were MCF10A rereplic 3.3µM*, PINK1 expr mod 5%, IL-1B inflam inh 21, SW480 rereplic inconclusive and ATXN viability inactive.
`CN(CC(=O)Nc1ccc(Cl)cc1)CC(=O)Nc1cc(Cl)ccc1C#N` gave MCF10A rereplic inconclusive, PINK1 expr mod 1%[38.3 µM], IL-1B inflam inh -84*, ATXN2 expr inh -18%, SW480 rereplic 0% and ATXN viability inactive.
For COc1ccccc1N1CCN(C(=O)c2cc3c(=O)n(Cc4ccco4)ccc3nc2C)CC1 the results were PINK1 expr mod 1%.
For CCC(C)NC(=O)c1c(N)n(/N=C/c2cccnc2)c2nc3ccccc3nc12 (centres undefined) the results were MCF10A rereplic 2.1µM*, PINK1 expr mod -9%[38.3 µM], IL-1B inflam inh -59*, ATXN2 expr inh -16%, SW480 rereplic 5.8µM* and ATXN viability inactive.
For COc1ccc(C(=O)N2CCC3(CC2)CN(C(=O)Nc2cccc(C#N)c2)C3)cc1 the results were PINK1 expr mod -1%.
Screening O=S(=O)(c1ccc(F)cc1)N(Cc1nc(-c2ccc(Cl)cc2)no1)C1CCCCC1 returned PINK1 expr mod 1%.
`Cc1cccc(NC(=O)c2cnn(-c3ccccc3)c2-n2cccc2)c1C` gave PINK1 expr mod 1%, ATXN2 expr inh -9% and ATXN viability inactive.

Screening results as filed in PubChem BioAssay.
